# Screens deposited in PubChem BioAssay by NMMLSC.
# Avidin bead fluor – compound fluoresces at 488/530 nm on avidin beads; 220,000 compounds, 0.38% hits; compound fluorescence 488/530 nm, flow cytometry; hits give high values; fluorescence (KMESF) at 10 µM; in the data active = fluorescence above about 47
# RGS16-Gao HTS – regulators of human RGS16-Galphao interaction; O15492+P09471; bead-based flow cytometry RGS16-Galphao binding, fluorescence; actives lie on both sides; binding response (% of control), % at 10 µM; 220,000 compounds, 0.38% hits;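 also: Galphao activated by GDP with aluminum fluoride before binding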
# Target sequence (O15492 whole entry, looked up): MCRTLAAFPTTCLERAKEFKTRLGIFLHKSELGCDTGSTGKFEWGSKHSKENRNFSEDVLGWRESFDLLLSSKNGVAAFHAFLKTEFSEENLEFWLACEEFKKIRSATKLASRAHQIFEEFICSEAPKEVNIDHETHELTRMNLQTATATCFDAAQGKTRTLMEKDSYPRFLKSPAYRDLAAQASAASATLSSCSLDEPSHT
# Target sequence (P09471 whole entry, looked up): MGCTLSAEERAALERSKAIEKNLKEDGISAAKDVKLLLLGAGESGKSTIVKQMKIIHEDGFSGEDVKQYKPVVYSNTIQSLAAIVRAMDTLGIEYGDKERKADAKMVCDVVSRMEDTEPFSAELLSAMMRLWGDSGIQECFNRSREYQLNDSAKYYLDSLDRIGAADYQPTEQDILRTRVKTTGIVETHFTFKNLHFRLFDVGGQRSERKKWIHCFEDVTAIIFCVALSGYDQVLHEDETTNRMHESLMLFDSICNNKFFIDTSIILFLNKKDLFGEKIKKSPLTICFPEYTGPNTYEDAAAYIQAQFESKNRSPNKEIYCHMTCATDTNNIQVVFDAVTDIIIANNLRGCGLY
# GSH fluor – compound fluoresces at 488/530 nm on GSH beads; GSH beads flow cytometry, compound fluorescence 488/530 nm; hits give high values; fluorescence (KMESF) at 10 µM; 190,000 compounds, 0.25% hits; in the data active = fluorescence above about 89;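 also: glutathione beads carrying GST-tagged Bcl family fusion proteins plus one bare bead set; values are compound well signal with DMSO vehicle wells as background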
# RGS8-Gao – regulators of human RGS8-Galphao interaction; P09471; multiplexed bead flow cytometry, RGS8-Galphao binding; actives lie on both sides; response (percent of control binding), % at 10 µM; 220,000 compounds, 0.34% hits; AID 1423; in the data active = response below about 60% or above about 140%; inactive = in between;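 also: Galphao activated as the GDP aluminium fluoride complex binding bead-coupled RGS8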
# RGS4-Gao reg – human RGS4-Galphao interaction regulation | P09471 | Multiplexed bead flow cytometry, RGS4-Galphao binding; actives lie on both sides | binding response (% of control), % at 10 µM | 220,000 compounds, 0.33% hits; in the data active = binding response below about 49% or above about 150%; inactive = in between;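 also: fluorescent Galphao activated with aluminum fluoride binding bead-coupled RGS4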
# RGS7-Gao – regulators of human RGS7-Galphao interaction. P09471. Multiplexed bead flow cytometry, RGS7-Galphao binding; actives lie on both sides. binding response (% of control), % at 10 µM. 220,000 compounds, 0.35% hits; in the data active = binding response below about 49% or above about 150%;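 also: fluorescent Galphao held in activated GDP-AlF4 state binding bead-coupled RGS7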
# RGS-Gao – regulators of human RGS4-Galphao interaction; shares compounds with RGS16-Gao HTS; multiplexed bead flow cytometry, RGS–Galpha-o binding; RGS4–Galpha-o binding response, % at 10 µM; 1,600 compounds, 99% hits;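 also: fluorescently labeled Galpha-o bound to GDP with aluminium fluoride binding biotinylated RGS beads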
# Biotin-avidin – counter-screen: compounds disrupting biotin binding to avidin beads; shares compounds with RGS16-Gao HTS; streptavidin beads, fluorescein-biotin binding, flow cytometry; inhibition, % at 10 µM; 1,700 tested, under 10 active; AID 1783;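 active = inhibition above 50%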;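 also: median green fluorescence of gated singlet beads compared with DMSO control wells; 0% = DMSO wells and 100% = complete loss of bead fluorescence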
# RGS8-Gao confirm – RGS8-Galphao interaction regulation, single point confirmation. binding response (% of control), % at 10 µM. shares compounds with RGS16-Gao HTS. AID 1836. 1,700 compounds, 3% hits. bead-based flow cytometry RGS8-Galphao binding, fluorescence; actives lie on both sides; in the data active = binding response below about 72% or above about 130%; inactive = in between;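 also: Galphao activated as GDP AlF4 complex before binding bead RGS8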
# RGS7-Gao single – RGS7-Galphao interaction regulation, single point confirmation. shares compounds with RGS16-Gao HTS. bead-based flow cytometry RGS7-Galphao binding; actives lie on both sides. response (percent of control binding), % at 10 µM. 1,700 compounds, 7.8% hits; in the data active = response below about 75% or above about 130%; inactive = in between;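 also: fluorescent Galphao activated with GDP and aluminum fluoride binding bead-coupled RGS7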
# RGS16-Gao single – RGS16-Galphao interaction regulation, single point confirmation | bead-based flow cytometry, RGS16-Galphao binding; actives lie on both sides | AID 1838 | response (% of control binding), % at 10 µM | shares compounds with RGS16-Gao HTS | 1,700 compounds, 4% hits; in the data active = response below about 74% or above about 130%; inactive = in between;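 also: Galphao activated as the GDP aluminium fluoride complex binding bead-coupled RGS16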
# RGS4-Gao confirm – RGS4-Galphao interaction regulation, single point confirmation. shares compounds with RGS16-Gao HTS. RGS4-Galphao binding, multiplexed bead flow cytometry; actives lie on both sides. binding response (% of control), % at 10 µM. 1,700 compounds, 4% hits. AID 1840; in the data active = binding response below about 74% or above about 130%; inactive = in between
# RGS19-Gao single – RGS19-Galphao interaction regulation, single point confirmation; shares compounds with RGS16-Gao HTS; 1,700 compounds, 5% hits; bead-based flow cytometry RGS19-Galphao binding; actives lie on both sides; AID 1841; response (percent of control binding), % at 10 µM; in the data active = response below about 50% or above about 160%; inactive = in between;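 also: 100% = no compound control and 0% = blank background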
# An asterisk follows results filed as active; i = inactive; ? = inconclusive; . = not tested or not shown; [ ] = dose if it differs, or a comment. Rows were chosen to be rich in hits. Some 1.2% of all compounds tested hit in one or more screens of this group. Unless noted, no rule for the calls is given here.
SMILES,Avidin bead fluor,RGS16-Gao HTS,GSH fluor,RGS8-Gao,RGS4-Gao reg,RGS7-Gao,RGS-Gao,Biotin-avidin,RGS8-Gao confirm,RGS7-Gao single,RGS16-Gao single,RGS4-Gao confirm,RGS19-Gao single
Cc1nn(C)c(C(=O)N/N=C/c2cccc3ccccc23)c1Cl,3,30.9,21,38.2*,27.8*,27.9*,.,-1.1,98.2,98.0,96.7,99.6,96.9
Cc1cc2cc3c(cc2nc1SCC(=O)Nc1nc(C)c(C)s1)OCO3,10,213.3,59,107.7,164.5*[activator],121.0,.,i,101.0,109.5,105.3,102.8,133.9
CC(=O)c1ccc(NS(=O)(=O)c2c(C)cc(C)cc2C)cc1,11,116.0,14,104.0,95.3,93.2,.,.,.,.,.,.,.
COc1ccc(CN2CCc3ccccc3C2)c(OC)c1,7,101.9,.,101.4,101.2,?,.,.,.,.,.,.,.
Cc1nc(N2CCN(c3ccccc3)CC2)[nH]c(=O)c1CCC(C)C,11,96.4,15,101.3,99.8,?,.,.,.,.,.,.,.
Cc1nc2c(cnn2-c2ccc(Cl)cc2)c(=O)n1-c1ccc(N2CCC(C)CC2)cc1,18,178.2,21,108.7,150.3*[activator],171.0*[activator],.,-0.6,105.0,107.7,109.6,103.6,122.2
COc1cc(Cl)c(C)cc1NC(=O)COc1ccccc1[N+](=O)[O-],11,100.4,15,100.4,99.3,103.2,.,.,.,.,.,.,.
Cc1cccc(N=Cc2[nH]c3ccc(Br)c(Cl)c3c2O)c1,33,138.8,16,103.8,141.8,153.4*[activator],141.8*,.,.,.,.,.,.
COc1ccc(OC(=O)Nc2ccc([N+](=O)[O-])cc2OC)cc1,1,33.5,.,47.9*,38.5*,?,.,0.3,103.9,106.4,106.0,106.7,108.4
Cc1cccc(C(=O)Nc2ccc(C(=O)/C=C/c3cccnc3)cc2)c1,30,242.2,0,105.0,196.5*[activator],186.2*[activator],.,0.1,99.6,104.6,102.1,101.5,103.2
O=c1[nH]c2ccccc2nc1C(F)(F)F,6,167.3,.,136.9,172.7*[activator],?,.,-0.6,93.2,89.0,90.6,93.6,100.9
O=C(Nc1cccc([N+](=O)[O-])c1)Nc1cccc([N+](=O)[O-])c1,25,99.7,12,101.6,101.7,105.4,.,.,.,.,.,.,.
COc1ccc(NC(=O)C2CC(=O)OC2c2ccccc2)cc1 (configuration not stated),7,24.1*,10,90.2,96.4,99.0,96.4*,-0.2,104.2,103.2,103.8,102.5,101.8
COc1ccc(OC)c2sc(NC(=O)C3=COCCO3)nc12,7,101.7,25,102.2,104.4,105.2,.,.,.,.,.,.,.
